# ARNT TACC3 PPI – ARNT/TACC3 interaction disruption; 390,000 tested, 0.66% active; inhibition, % at 9.99 µM; Q9Y6A5; AlphaScreen His-ARNT PAS-B/GST-TACC3 binding, luminescence; TACC3 fragment carries E629A point mutation;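 active = mean inhibition of replicates at least 50% and at least half of replicates each reaching 50%; inconclusive = half or more replicates reach 50% but mean below 50%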;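 also: 0% = complete ARNT plus TACC3 wells and 100% = ARNT alone without TACC3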
# A1 inh – inhibitors of the anti-apoptotic protein A1, read as caspase activation; MEF A1-2A-BIM cells, Caspase-Glo 3/7 luminescence, 3 h; percent of clofoctol response, vehicle zero; caspase activation, % (concentration not given with the values); 330,000 tested, 0.066% active;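 active = over half of replicate activation scores above 10%, or exactly half above 10 with the replicate mean above 10; inconclusive = replicate mean below 10 yet half the replicates above 10; inactive = over half of replicates below 10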
# SUMO Mot1 rescue – inhibitors of SUMOylation pathway: yeast Mot1-301 growth rescue; S. cerevisiae Mot1-301 growth rescue, ATP luminescence, 38.5C; percent above DMSO median, 100 means doubled; growth rescue, % at 18.8 µM; 320,000 tested, 1% active; AID 2716;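 active = every valid replicate shows activation above 250% relative to neutral control wells; inactive = the rest, any valid replicate at or below 250%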;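 also: OY570 slx delta 5 strain wells were the positive control but not used for scaling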
# AI-2 QS modul – modulators of Vibrio harveyi AI-2 quorum sensing system; Vibrio harveyi JMH597 AI-2 luminescence/OD600 ratio, 9 h; active compounds read low; strain lacks LuxN and CqsS sensors; 0 = neutral-control median; activity change, % at 7.5 µM; 300,000 tested, 0.4% active; in the data active = activity change below about -75%, passing the limit was not always enough; inconclusive = no clear call, values can overlap the other calls;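 also: luminescence divided by OD600 gain over 9 h not by final OD600 alone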
# aDG glyco act – alpha-DG glycosylation activation; activation, % at 10 µM; 360,000 tested, 0.22% active; Pro5-aDG cells, alpha-DG glycosylation AlphaScreen (IIH6); 0% Pro5, 100% B10-LARGE cell signal; AID 624168;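 active = activation of at least 8% versus controls, or a plate z-score of at least 8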;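 also: Pro5 are CHO cells carrying HIG-tagged alpha-DG that lacks glycosylation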
# Yeast Mot1 SUMO – yeast SUMO pathway inhibition in dose response; shares compounds with SUMO Mot1 rescue; S. cerevisiae Mot1-301 galactose growth, ATP luminescence, 24 h; -100 = growth of slx-deleted rescue strain; growth activity, percent, % at 42 µM; 2,300 tested, under 10 active;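 active = Signal drops as the depositor expects, and the fitted half-maximal dose is no more than ten times the top valid tested dose; inconclusive = Poor fit, or a flat curve whose signal drops by 30% to 70%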;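 also: more negative values mean stronger growth rescue toward the control strain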
# The depositor's hits bear a star; ? = inconclusive; nt = no result given; + = active, no number. Shown are actives, neighbours in structure and some others; about 1.8% of the full set was active somewhere.
SMILES,ARNT TACC3 PPI,A1 inh,SUMO Mot1 rescue,AI-2 QS modul,aDG glyco act,Yeast Mot1 SUMO
COCCN1C(=O)/C(=C/c2cc3c(cc2Br)OCO3)NC1=S,17.6,-0.5,602.9*,6.9,0.0,-0.6
Clc1ccccc1/C=C/c1nc(-c2cccnc2)no1,-2.7,-7.8,-22.4,-66.1,0.1,nt
c1ccc(-c2nc3ccccc3[nH]2)cc1,-2.0,-10.7,5.6,29.5,0.0,nt
CCOC(=O)c1ccc(NC(=O)NCc2ccncc2)cc1,5.0,-0.7,507.3*,49.5,-0.2,-0.6
COc1ccc(-c2csc(NC(=O)C3CSC4(C)CCC(=O)N34)n2)cc1 (stereo not given),1.6,0.2,390.8*,nt,-0.1,0.8
Cc1nc2nc[nH]n2c(=O)c1NS(=O)(=O)c1ccc([N+](=O)[O-])cc1,-10.4,0.4,486.9*,8.4,0.5,-0.1
N#CCCN1CCN(C(=S)c2ccc(-c3cccc(Cl)c3)o2)CC1,-3.2,0.1,22.2,0.9,-0.4,nt
COc1cccc2cc(C(=O)Nc3cc(Cl)ccc3N3CCOCC3)c(=O)oc12,-15.0,1.3,73.7,24.6,-0.3,nt
CC(C)NC(=O)N(C)C[C@@H]1Oc2cc(C#CCN(C)C)ccc2S(=O)(=O)N([C@@H](C)CO)C[C@@H]1C,-10.5,nt,nt,nt,nt,nt
CC(=NNC(N)=S)c1ccc2cc3c(cc2c1)OCO3,nt,nt,nt,nt,3.0,nt
COc1ccc(CCn2c(N)cc(=O)[nH]c2=O)cc1OC,nt,0.3,-15.5,40.3,0.2,nt
CC(c1ccccn1)N(C)C(=O)c1ccc2nc(Cc3ccccc3F)oc2c1 (stereo not given),6.8,-0.4,-10.8,4.6,-0.1,nt
COc1cc(OC)cc(OC(=O)c2ccc3c(=O)n4c(nc3c2)CCC4)c1,0.8,-1.1,359.1*,18.9,-0.2,0.2
Cc1ccc(S(=O)(=O)N2CCCC2CNC(=O)C(=O)NCc2ccccn2)cc1 (stereo not given),23.2,-0.3,5.6,24.2,0.1,nt
CCOc1ccc(N(C(=O)C2CCCO2)C2C=CS(=O)(=O)C2)cc1 (stereo not given),-17.4,1.3,814.4*,17.0,-0.1,0.3
O=C(c1cc2c(ccc3ccccc32)oc1=O)N1CCCC1,1.1,0.7,495.2*,1.1,-0.3,0.2
Cc1ccc(NC(=O)CSc2ccc(-c3ccccn3)nn2)cc1,29.6,-0.4,33.5,10.1,0.4,nt
Cc1ccccc1C(=O)NNC(=O)/C=C\C(=O)O,7.0,0.7,792.5*,-5.6,0.1,0.0
CC[n+]1c(/C=C(/C)SC)sc2ccccc21,nt,-0.7,76.4,9.9,-0.1,nt
CCOc1ccc(C(=O)c2cccs2)cc1,10.0,-0.7,386.6*,22.0,0.0,0.0
CCOc1ccc(C(=O)N[C@H](C(=O)Nc2cccc(S(=O)(=O)N3CCOCC3)c2)C(C)C)cc1,-3.2,nt,nt,nt,-0.2,nt
Cc1ccc(NC(=S)NCc2cccs2)cc1,-1.6,0.0,11.1,-8.0,0.0,nt
CC(=O)N1N=C(c2ccc(C(C)(C)C)cc2)OC1(C)C,-5.4,-0.2,535.8*,7.4,-0.2,0.1
CC1CC(=O)Nc2ccccc2N1S(=O)(=O)c1ccc(C(F)(F)F)cc1 (stereo not given),-3.7,-0.6,-14.4,6.5,-0.3,nt
Cc1cc(C)n(CCCNC(=O)CN(C)S(=O)(=O)c2ccc(Cl)cc2)n1,-1.6,-0.4,816.9*,-4.8,-0.2,-0.1
SMILES,ARNT TACC3 PPI,A1 inh,SUMO Mot1 rescue,AI-2 QS modul,aDG glyco act,Yeast Mot1 SUMO
O=C1CCCN1CCC(=O)N1CCCC(N2CCN(c3ccccc3F)CC2)C1 (stereo not given),0.0,0.2,481.3*,17.2,0.2,0.3
Cc1cc2nc(CCl)cc(=O)n2[nH]1,6.0,-0.6,+,-2.0,0.6,-0.1
CC1CN(S(=O)(=O)c2cccc(C(=O)N=c3sccn3C)c2)CC(C)O1 (stereo not given),2.6,-1.4,396.4*,7.1,0.0,-0.7
COc1ccc(-c2nnc(-c3cc4c(ccc5ccccc54)oc3=O)o2)cc1,8.1,0.7,574.1*,26.4,-0.1,0.4
O=C(CS(=O)c1ccc(C(F)(F)F)cc1[N+](=O)[O-])Oc1ccc(Cl)cc1 (stereo not given),-5.4,0.4,380.3*,20.9,-0.2,-0.3
COC(=O)c1sc2nc(SCC(=O)N(C)c3ccccc3)n(N)c(=O)c2c1C,-1.4,-0.6,-6.7,12.0,-0.8,nt
Cn1c(NCc2ccco2)nc2c1c(=O)n(Cc1ccc(Cl)cc1)c(=O)n2C,20.8,0.3,+,-8.1,0.2,0.9
CN(C)C(=O)CN1C(=O)c2cccc3cccc1c23,5.3,0.4,+,23.0,0.5,-0.2
O=C(ONC(=O)C1CCCCC1C(=O)NOC(=O)c1ccccc1)c1ccccc1 (stereo not given),-8.5,nt,nt,nt,-0.1,nt
COc1ccc(C[C@H]2CN3C(=NC[C@@H]3Cc3ccc(O)cc3)N2CCNC(=O)c2ccc(C)c(Br)c2)cc1,16.9,0.2,-4.4,37.9,-0.1,nt
COCC(=O)N(C)C[C@H]1Oc2ncc(C#C[C@H](C)O)cc2C(=O)N([C@H](C)CO)C[C@H]1C,-4.5,nt,nt,nt,nt,nt
CC(C)(C)C1c2[nH]c3ccccc3c2CCN1Cc1cccc(OCCO)c1 (stereo not given),2.6,-0.3,710.1*,26.7,0.0,0.4
Cc1ccc(-c2nc(-c3cccnc3)sc2CC(=O)O)cc1,-8.1,-0.8,885.0*,23.8,-0.1,-0.3
O=C(c1cc(Cl)c(=O)n(Cc2ccc(Cl)cc2)c1)N1CCOCC1,-3.1,0.0,657.8*,19.6,-0.1,-0.3
CC1C(=O)CC(c2ccccc2)N(C)C1c1ccccc1 (stereo not given),-5.6,0.3,536.6*,27.0,2.1,0.4
O=C(CCCSc1ccccc1)Nc1nc(-c2ccccn2)cs1,34.9,-0.5,4.3,30.3,2.0,nt
CCNS(=O)(=O)c1ccc(NC(=S)NCc2ccco2)cc1,1.5,-0.2,3.7,19.3,0.1,nt
CCCCn1c(N)c(N(CC(C)C)C(=O)c2cc(-c3ccc(F)cc3)nc3ccccc23)c(=O)[nH]c1=O,1.0,-0.1,490.8*,-15.7,-0.3,-0.1
O=C(CCSc1nnc(-c2ccncc2)o1)Nc1ccc(Cl)cc1,-4.6,0.3,450.0*,45.4,0.4,-0.9
CNC(=O)CN(c1cc(C)ccc1OC)S(=O)(=O)c1ccc(C)cc1,15.3,0.6,-0.6,22.9,0.3,nt
CCc1nnc(NS(=O)(=O)c2ccc(N=Cc3c(C)[nH]n(-c4ccc(Cl)cc4)c3=O)cc2)s1,23.2,-4.3,-6.9,-1.9,0.0,nt
O=C(Nc1ccc(Cl)cn1)c1ccc(COc2ccccc2Br)o1,-13.2,-0.7,7.2,0.4,0.2,nt
CCOC(=O)NC(=O)/C(N=Nc1cccc(C(F)(F)F)c1)=C(\C)O,nt,-0.3,9.3,7.2,-0.1,nt
